Assays:
Experiment in all cases: DAPPL (digital affinity profiling via proximity ligation, sequencing); 10 mM Tris-HCl pH 7.5, 50 mM NaCl, 1 mM DTT, 4% glycerol, room temperature, 30 min; GST-TFs on glutathione beads, 16-mer random dsDNA library, 0.1% formaldehyde crosslink after washing; high values mean tight binding
FLI1 = target: T1, FLI1 (Homo sapiens, UniProt Q01543 1-452); conditions: protein: recombinant; tags: N-terminal GST; dsDNA, one strand shown
T1 sequence: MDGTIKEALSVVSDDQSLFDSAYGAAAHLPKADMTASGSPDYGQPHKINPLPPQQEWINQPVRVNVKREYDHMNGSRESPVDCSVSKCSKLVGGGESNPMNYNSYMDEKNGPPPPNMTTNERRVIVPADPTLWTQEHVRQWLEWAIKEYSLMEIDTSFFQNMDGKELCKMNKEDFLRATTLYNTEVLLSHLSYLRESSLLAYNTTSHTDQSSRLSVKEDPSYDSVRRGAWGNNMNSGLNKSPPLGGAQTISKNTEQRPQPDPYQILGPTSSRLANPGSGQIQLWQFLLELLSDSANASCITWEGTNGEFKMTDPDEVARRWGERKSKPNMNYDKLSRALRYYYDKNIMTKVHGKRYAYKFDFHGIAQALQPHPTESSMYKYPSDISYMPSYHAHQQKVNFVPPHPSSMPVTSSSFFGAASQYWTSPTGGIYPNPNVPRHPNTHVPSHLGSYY
How it was run: (§1)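 Binding signal is defined as a hexamer's read frequency for one factor over its frequency for the tag-only sample. To obtain reads, GST-fused human transcription factors were expressed in yeast, captured on glutathione beads, barcoded with DNA and pooled with that sample. Pools met 200 nmole of a 16-mer random double-stranded DNA library in Tris/NaCl/DTT/glycerol buffer for 30 min at room temperature before washing, 0.1% formaldehyde crosslinking, proximity ligation (BsaI/T4 ligase, 1 h, 37 °C), PCR and Illumina NextSeq500 sequencing.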

GABPA = target: T2, GABPA (Homo sapiens, UniProt Q06546 1-454); conditions: protein: recombinant; tags: N-terminal GST; dsDNA, one strand shown
T2 sequence: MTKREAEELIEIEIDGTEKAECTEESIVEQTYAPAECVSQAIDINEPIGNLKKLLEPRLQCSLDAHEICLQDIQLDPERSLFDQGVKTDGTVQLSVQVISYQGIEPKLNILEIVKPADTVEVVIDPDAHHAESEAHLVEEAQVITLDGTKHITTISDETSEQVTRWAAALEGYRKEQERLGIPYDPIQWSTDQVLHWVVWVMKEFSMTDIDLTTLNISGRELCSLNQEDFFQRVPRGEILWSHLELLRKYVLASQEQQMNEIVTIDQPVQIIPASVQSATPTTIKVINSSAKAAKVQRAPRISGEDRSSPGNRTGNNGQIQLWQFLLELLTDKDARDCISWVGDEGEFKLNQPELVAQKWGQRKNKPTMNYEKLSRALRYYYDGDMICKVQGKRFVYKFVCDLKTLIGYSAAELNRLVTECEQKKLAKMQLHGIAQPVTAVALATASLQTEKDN
How it was run: as §1

ELF1 = ELF1 (Homo sapiens, UniProt P32519 1-619); conditions: protein: recombinant; tags: N-terminal GST; dsDNA, one strand shown
ELF1, sequence (P32519 whole entry): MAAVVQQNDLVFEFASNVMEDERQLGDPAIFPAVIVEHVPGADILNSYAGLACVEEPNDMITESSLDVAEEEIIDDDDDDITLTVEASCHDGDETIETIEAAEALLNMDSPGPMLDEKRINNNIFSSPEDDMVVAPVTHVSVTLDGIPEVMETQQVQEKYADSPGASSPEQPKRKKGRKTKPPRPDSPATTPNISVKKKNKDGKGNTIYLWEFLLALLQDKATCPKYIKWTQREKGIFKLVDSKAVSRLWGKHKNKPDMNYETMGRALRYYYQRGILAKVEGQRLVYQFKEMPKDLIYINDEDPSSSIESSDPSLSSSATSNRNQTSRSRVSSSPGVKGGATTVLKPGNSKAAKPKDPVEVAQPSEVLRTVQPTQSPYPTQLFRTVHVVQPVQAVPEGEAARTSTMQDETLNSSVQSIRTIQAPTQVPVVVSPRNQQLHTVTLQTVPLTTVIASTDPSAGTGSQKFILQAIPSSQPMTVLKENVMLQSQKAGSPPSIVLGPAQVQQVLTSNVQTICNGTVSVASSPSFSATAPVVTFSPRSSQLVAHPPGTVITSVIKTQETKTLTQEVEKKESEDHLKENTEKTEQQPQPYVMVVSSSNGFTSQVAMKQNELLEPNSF
How it was run: as §1

EHF = target: T3, EHF (Homo sapiens, UniProt Q9NZC4 1-300); conditions: protein: recombinant; tags: N-terminal GST; dsDNA, one strand shown
T3 sequence: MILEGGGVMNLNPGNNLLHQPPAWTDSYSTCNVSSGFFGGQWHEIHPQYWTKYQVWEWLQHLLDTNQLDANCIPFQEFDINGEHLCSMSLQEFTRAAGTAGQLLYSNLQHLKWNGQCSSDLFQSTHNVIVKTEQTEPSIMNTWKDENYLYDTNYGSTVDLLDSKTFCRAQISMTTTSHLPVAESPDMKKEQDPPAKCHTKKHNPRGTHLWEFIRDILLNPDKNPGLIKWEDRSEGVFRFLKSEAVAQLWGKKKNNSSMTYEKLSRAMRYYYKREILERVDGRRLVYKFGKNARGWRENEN
How it was run: as §1

SPI1 = SPI1 (Homo sapiens, UniProt P17947 1-270); conditions: protein: recombinant; tags: N-terminal GST; dsDNA, one strand shown
How it was run: as §1

SPIB = SPIB (Homo sapiens, UniProt Q01892 1-262); conditions: protein: recombinant; tags: N-terminal GST; dsDNA, one strand shown
SPIB, sequence (Q01892 whole entry): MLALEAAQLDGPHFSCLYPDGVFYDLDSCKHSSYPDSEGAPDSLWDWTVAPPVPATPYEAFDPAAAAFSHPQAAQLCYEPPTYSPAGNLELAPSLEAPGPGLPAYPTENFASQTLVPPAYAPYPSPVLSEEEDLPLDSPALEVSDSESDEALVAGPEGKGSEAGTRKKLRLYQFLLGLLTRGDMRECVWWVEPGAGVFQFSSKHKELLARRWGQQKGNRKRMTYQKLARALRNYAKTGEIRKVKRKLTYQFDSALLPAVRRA
How it was run: as §1

ELK3 = target: T4, ELK3 (Homo sapiens, UniProt P41970 1-407); conditions: protein: recombinant; tags: N-terminal GST; dsDNA, one strand shown
T4 sequence: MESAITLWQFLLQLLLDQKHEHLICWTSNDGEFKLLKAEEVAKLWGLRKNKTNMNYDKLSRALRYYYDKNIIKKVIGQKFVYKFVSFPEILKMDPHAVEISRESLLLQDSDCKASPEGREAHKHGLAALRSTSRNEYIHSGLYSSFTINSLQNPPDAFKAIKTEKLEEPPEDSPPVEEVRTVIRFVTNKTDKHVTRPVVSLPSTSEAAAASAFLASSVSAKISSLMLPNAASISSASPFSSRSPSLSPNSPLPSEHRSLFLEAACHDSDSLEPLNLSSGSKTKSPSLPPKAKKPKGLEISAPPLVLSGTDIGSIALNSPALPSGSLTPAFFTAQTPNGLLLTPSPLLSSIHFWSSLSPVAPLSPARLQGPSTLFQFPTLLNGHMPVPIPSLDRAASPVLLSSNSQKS
How it was run: as §1

ETV5 = ETV5 (Homo sapiens, UniProt P41161 1-510); conditions: protein: recombinant; tags: N-terminal GST; dsDNA, one strand shown
ETV5, sequence (P41161 whole entry): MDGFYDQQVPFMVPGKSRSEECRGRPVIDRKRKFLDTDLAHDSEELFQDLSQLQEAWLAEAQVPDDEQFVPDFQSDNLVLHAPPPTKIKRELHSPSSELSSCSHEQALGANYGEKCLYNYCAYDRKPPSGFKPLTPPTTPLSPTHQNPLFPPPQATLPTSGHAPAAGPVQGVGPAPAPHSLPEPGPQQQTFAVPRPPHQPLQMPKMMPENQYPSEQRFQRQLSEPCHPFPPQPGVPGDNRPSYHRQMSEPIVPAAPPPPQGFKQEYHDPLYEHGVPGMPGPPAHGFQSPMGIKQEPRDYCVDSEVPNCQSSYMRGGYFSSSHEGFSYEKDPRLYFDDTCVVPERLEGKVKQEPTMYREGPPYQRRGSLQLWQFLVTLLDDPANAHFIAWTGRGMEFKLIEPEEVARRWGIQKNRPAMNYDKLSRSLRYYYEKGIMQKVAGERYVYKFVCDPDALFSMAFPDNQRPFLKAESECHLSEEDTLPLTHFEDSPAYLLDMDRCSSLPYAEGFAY
How it was run: as §1

HSF1 = HSF1 (Homo sapiens, UniProt Q00613 1-529); conditions: protein: recombinant; tags: N-terminal GST; chain copies: 3; dsDNA, one strand shown
HSF1, sequence (Q00613 whole entry): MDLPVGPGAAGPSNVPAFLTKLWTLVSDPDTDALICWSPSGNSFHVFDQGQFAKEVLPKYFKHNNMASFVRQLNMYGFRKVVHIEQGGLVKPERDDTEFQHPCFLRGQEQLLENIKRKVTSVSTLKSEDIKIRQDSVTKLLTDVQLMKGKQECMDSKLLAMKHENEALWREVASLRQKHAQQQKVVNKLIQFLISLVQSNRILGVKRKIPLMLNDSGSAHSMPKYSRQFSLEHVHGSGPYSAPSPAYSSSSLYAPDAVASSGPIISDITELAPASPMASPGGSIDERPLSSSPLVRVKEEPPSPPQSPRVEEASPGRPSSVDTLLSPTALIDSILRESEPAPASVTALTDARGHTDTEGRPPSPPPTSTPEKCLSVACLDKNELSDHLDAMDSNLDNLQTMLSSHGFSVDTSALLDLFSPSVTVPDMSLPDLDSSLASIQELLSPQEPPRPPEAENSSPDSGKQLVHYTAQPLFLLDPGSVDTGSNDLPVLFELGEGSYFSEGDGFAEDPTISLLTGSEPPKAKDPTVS
How it was run: as §1

SPIC = target: T5, SPIC (Homo sapiens, UniProt Q8N5J4 1-248); conditions: protein: recombinant; tags: N-terminal GST; dsDNA, one strand shown
T5 sequence: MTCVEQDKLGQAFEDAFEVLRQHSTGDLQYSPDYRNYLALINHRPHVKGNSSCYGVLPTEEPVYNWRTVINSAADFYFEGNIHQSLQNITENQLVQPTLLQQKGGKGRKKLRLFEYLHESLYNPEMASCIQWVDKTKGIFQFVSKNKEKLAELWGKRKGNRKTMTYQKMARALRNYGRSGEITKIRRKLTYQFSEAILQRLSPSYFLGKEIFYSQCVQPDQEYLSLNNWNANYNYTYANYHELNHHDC
How it was run: as §1

ELF4 = ELF4 (Homo sapiens, UniProt Q99607 1-663); conditions: protein: recombinant; tags: N-terminal GST; dsDNA, one strand shown
ELF4, sequence (Q99607 whole entry): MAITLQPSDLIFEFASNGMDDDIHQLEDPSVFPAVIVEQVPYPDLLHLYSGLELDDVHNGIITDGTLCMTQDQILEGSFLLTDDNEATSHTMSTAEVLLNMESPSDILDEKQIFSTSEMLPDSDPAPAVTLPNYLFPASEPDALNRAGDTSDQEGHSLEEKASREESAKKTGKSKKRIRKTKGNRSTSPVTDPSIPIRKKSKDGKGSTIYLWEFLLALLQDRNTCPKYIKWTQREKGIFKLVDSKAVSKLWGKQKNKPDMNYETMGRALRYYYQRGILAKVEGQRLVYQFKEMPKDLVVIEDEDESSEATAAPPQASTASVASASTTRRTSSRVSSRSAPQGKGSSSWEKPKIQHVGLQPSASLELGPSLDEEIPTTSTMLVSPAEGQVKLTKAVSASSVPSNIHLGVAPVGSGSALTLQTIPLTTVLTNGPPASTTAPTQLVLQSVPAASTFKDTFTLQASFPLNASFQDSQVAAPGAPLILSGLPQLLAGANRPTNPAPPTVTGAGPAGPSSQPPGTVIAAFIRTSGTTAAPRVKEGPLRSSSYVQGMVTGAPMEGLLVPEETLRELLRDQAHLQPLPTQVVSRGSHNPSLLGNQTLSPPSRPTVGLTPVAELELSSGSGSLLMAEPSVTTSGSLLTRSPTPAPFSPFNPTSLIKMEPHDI
How it was run: as §1

ELK4 = target: T6, ELK4 (Homo sapiens, UniProt P28324-2 1-405); conditions: protein: recombinant; tags: N-terminal GST; dsDNA, one strand shown
T6 sequence: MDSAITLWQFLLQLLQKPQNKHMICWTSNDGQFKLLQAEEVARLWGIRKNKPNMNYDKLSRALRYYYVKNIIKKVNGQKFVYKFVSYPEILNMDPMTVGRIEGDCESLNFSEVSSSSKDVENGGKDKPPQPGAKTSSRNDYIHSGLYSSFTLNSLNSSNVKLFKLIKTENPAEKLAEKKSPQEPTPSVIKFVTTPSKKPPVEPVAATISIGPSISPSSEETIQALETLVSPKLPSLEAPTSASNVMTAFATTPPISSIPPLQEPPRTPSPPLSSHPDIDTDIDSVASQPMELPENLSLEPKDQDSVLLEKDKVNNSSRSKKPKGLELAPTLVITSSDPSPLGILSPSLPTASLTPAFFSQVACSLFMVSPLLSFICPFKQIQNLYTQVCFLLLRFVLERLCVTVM
How it was run: as §1

ETV2 = target: T7, ETV2 (Homo sapiens, UniProt O00321 1-342); conditions: protein: recombinant; tags: N-terminal GST; dsDNA, one strand shown
T7 sequence: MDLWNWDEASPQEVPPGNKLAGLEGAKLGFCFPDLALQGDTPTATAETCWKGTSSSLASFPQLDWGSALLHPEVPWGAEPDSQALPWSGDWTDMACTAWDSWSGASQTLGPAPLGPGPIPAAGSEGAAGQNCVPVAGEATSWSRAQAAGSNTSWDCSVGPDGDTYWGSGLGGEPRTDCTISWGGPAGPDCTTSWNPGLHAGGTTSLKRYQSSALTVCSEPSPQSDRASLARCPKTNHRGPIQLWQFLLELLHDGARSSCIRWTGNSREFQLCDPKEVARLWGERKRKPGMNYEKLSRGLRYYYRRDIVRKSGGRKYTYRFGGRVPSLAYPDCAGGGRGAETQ
How it was run: as §1

ELF3 = target: T8, ELF3 (Homo sapiens, UniProt P78545 1-371); conditions: protein: recombinant; tags: N-terminal GST; dsDNA, one strand shown
T8 sequence: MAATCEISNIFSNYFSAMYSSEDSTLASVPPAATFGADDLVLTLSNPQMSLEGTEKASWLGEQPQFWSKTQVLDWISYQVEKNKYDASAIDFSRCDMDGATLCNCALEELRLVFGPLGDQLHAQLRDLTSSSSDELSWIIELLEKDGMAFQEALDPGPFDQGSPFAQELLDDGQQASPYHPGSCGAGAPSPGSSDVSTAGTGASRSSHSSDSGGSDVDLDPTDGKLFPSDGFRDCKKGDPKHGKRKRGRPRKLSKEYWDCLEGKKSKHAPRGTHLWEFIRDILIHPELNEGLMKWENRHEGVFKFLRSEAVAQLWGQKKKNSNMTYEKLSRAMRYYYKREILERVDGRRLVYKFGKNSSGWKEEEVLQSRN
How it was run: as §1

CRX = CRX (Homo sapiens, UniProt O43186 1-299); conditions: protein: recombinant; tags: N-terminal GST; dsDNA, one strand shown
CRX, sequence (O43186 whole entry): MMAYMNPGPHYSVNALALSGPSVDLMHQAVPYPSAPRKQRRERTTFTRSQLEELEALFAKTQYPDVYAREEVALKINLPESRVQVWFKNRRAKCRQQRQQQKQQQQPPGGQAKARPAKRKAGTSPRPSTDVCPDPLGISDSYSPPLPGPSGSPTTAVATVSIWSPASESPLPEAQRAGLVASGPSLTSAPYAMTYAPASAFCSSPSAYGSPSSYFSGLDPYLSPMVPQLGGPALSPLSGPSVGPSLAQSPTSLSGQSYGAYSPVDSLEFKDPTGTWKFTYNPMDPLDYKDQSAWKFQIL
How it was run: as §1

ETV1 = ETV1 (Homo sapiens, UniProt P50549 1-477); conditions: protein: recombinant; tags: N-terminal GST; dsDNA, one strand shown
ETV1, sequence (P50549 whole entry): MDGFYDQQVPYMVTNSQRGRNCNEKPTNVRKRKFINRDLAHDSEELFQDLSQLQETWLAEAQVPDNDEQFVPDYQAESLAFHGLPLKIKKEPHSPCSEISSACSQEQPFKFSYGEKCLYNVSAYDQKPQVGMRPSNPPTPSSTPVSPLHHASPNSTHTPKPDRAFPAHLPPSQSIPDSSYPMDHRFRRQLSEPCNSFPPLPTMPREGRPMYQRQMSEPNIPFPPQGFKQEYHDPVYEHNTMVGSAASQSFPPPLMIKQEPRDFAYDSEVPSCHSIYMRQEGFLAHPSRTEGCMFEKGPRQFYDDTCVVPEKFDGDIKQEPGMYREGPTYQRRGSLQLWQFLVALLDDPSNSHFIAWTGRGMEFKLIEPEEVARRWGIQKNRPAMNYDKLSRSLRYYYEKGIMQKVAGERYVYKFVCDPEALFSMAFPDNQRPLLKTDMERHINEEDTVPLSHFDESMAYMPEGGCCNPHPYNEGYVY
How it was run: as §1

TAGTAA was tested, and the binding signal (FLI1) was 1.13 fold enrichment (6-mer frequency, TF over GST control), the binding signal (GABPA) was 1.03 fold enrichment (6-mer frequency, TF over GST control) and the binding signal (ELF1) was 1.08 fold enrichment (6-mer frequency, TF over GST control). For the same sequence, the binding signal (EHF) was 1.03 fold enrichment (6-mer frequency, TF over GST control), the binding signal (SPI1) was 1.02 fold enrichment (6-mer frequency, TF over GST control) and the binding signal (SPIB) was 1.07 fold enrichment (6-mer frequency, TF over GST control). The binding signal (ELK3) was 1.13 fold enrichment (6-mer frequency, TF over GST control), the binding signal (ETV5) was 1.05 fold enrichment (6-mer frequency, TF over GST control) and the binding signal (HSF1) was 1.54 fold enrichment (6-mer frequency, TF over GST control). For the same sequence, the binding signal (SPIC) was 1.07 fold enrichment (6-mer frequency, TF over GST control), the binding signal (ELF4) was 1.05 fold enrichment (6-mer frequency, TF over GST control) and the binding signal (ELK4) was 1.04 fold enrichment (6-mer frequency, TF over GST control). For the same sequence, the binding signal (ETV2) was 1.12 fold enrichment (6-mer frequency, TF over GST control), the binding signal (ELF3) was 1.06 fold enrichment (6-mer frequency, TF over GST control) and the binding signal (CRX) was 1.59 fold enrichment (6-mer frequency, TF over GST control). The binding signal (ETV1) was 1.07 fold enrichment (6-mer frequency, TF over GST control).

— article PMC7862700, “An all-to-all approach to the identification of sequence-specific readers for epigenetic DNA modifications on cytosine”
